Assay outcomes deposited in PubChem BioAssay by National Center for Advancing Translational Sciences (NCATS).
SARS PLP yeast: qHTS of Yeast-based Assay for SARS-CoV PLP. S. cerevisiae expressing SARS-CoV PLpro, growth rescue. Potency, µM (series often up to 32.9 µM), inactives show at the highest dose activity, positive = growth rescue, usual class: activators. hit rate 0.19% among 330,000; calls by dose curve; further: 0% is about no effect; nearly all actives have a fitted effect of over 55% in size
AMA1 RON2 block: qHTS for Inhibitors of AMA1-RON; Towards Development of Antimalarial Drug Lead: Primary Screen | hit rate 0.2% among 360,000 | Plasmodium falciparum AMA1 (3D7) - RON2 peptide interaction | Potency, µM (titrated, usually from 58.2 µM), for inactives: at the highest dose activity change, negative = inhibition, usual class: inhibitors | AlphaScreen AMA1-biotinylated RON2 peptide binding;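 further: 0% = vehicle wells and -100% = peptide control; nearly all actives have a fitted effect of over 45% in size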
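AMA1 (3D7) with his tag at 25 nM final met compounds first, then biotinylated RON2 peptide at 25 nM; detection used donor plus acceptor beads, 10 µg/mL apiece, read by AlphaScreen after 30 min at room temperature.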
Pf growth 96h: Primary qHTS for delayed death inhibitors of the malarial parasite plastid, 96 hour incubation | hit rate 6.9% among 320,000 | AID 504834, 2011 | P. falciparum luciferase reporter growth, 96 h | Potency, µM (doses to about 28.7 µM), for inactives: at the top dose activity change, negative = inhibition, usual class: inhibitors; further: on the % scale 0 is the no-effect control and ±100 the full control effect
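P. falciparum expressing integrated firefly luciferase grown in erythrocytes (2% hematocrit, 0.05% parasitemia final) with compounds for 96 hours at 37 C, 5% CO2. Growth inhibition read as loss of luminescence after adding luciferase detection reagent.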
Pf growth 48h: Primary qHTS for delayed death inhibitors of the malarial parasite plastid, 48 hour incubation | hit rate 5.9% among 310,000 | Potency, µM (doses to about 28.7 µM), without a hit: at the highest dose activity change, negative = inhibition, hits mostly inhibitors | P. falciparum luciferase growth in erythrocytes, 48 h; further: on the % scale 0 is the no-effect control and ±100 the full control effect
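Firefly luciferase activity from engineered P. falciparum reports growth; inhibitors lower the luminescent signal. Cultures contained 2% hematocrit erythrocytes at 0.1% final parasitemia.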
Active calls of the source: *; ? = inconclusive; · = not tested or not shown; [ ] = dose if it differs, or a comment. Compounds with a hit are over-represented: about 9.4% of the library has one in this group of screens. Unless noted, the call rests on the fitted dose curve; in most records, active means well fitted curve in the direction sought with a large enough effect; inconclusive means small, poorly fitted or top-dose-only effect, or another doubt; inactive means no such curve, though single readings can be large; an effect the other way counts as inactive or inconclusive. Potency means the concentration at half of the fitted maximal effect.

SMILES	SARS PLP yeast	AMA1 RON2 block	Pf growth 96h	Pf growth 48h
CCC(=O)Nc1c(OC(=O)CC)ccc2c(C)cc(=O)oc12	14%	-3%	3.7µM*	-9%
CCNc1ccc(S(N)(=O)=O)cc1[N+](=O)[O-]	14%	-19%	12µM*	-12%
CCCNC(=O)c1c(C)cc(=O)oc1C	4%	-5%	6.6µM*	33%
COc1cc(OC)cc(C(=O)NNC(=S)NC(=O)c2cccnc2)c1	3%	-4%	?	9%
COC(=O)c1[nH]c2ccc(C)cc2c1NC(=O)CCN1CCN(C2CCCCC2)CC1	14%	·	·	-20%
Cc1nc(NC(=O)c2ccccc2)sc1-c1csc(Nc2ccc(F)cc2)n1	9%	·	3.7µM*	?
CCn1c(C)nc2cc(C(=O)N=Nc3c(O)[nH]c4ccccc34)ccc21	17%	·	30%	13%
On1ccccc1=S	·	122%	0.59µM*	0.83µM*
O=C(NC12CC3CC(CC(C3)C1)C2)OCCNC1CCCCC1	0%	-6%	10µM*	?
OC(CN1c2ccccc2Sc2ccccc21)Cn1nnc2ccccc21 (stereo not drawn)	-7%	-16%	?	4.7µM*
Cc1nc(NC(=O)c2ccccc2)sc1-c1csc(Nc2ccc(Cl)cc2)n1	-9%	·	10µM*	?
O=S(=O)(c1cccs1)N1CN(C2CCCCC2)c2nc3ccccc3nc21	-3%	-3%	5.2µM*	12µM*
O=C(Nc1cccs1)Nc1ccc(F)cc1F	-2%	6%	?	65%
Cn1cccc1C(C(=O)NC1CCCCC1)N(C(=O)Cc1cccs1)c1ccc2c(c1)OCO2 (stereo not drawn)	6%	5%	?	?
Cc1c(C)c2c(OCC(=O)NC3CC3)cc3c(c2oc1=O)CCC(C)(C)O3	-8%	6%	12µM*	?
CC1(C)C2CCC1(C)C(NCC(O)COc1ccc(C#N)cc1)C2 (stereo not drawn)	2%	?	4.1µM*	·
COC(=O)C1=C(N)OC2=C(C(=O)CCC2)C1c1cccnc1 (stereo not drawn)	0%	-7%	-8%	-15%
O=C(CCNC(=O)c1ccc(Cl)cc1)NNC(=O)c1ccc(F)cc1	-7%	59%	0%	-19%
O=C(c1cccs1)N1CCC(Cc2ccccc2)CC1	16%	7%	-23%	8.3µM*
CCC1=Nc2cc(C(=O)NCc3ccco3)ccc2Sc2ccc(Cl)cc21	-14%	-10%	39%	1.5µM*
C[C@@H]1C[C@@H]2OC(=O)[C@]3(C)[C@H]2[C@@H](OC3(C)O)[C@]2(C)C(=O)C=C[C@H]12 (stereo partly drawn)	-1%	-1%	?	13µM*
NC(=O)c1ccsc1NC(=O)COC(=O)Cc1ccccc1	1%	24%	?	-15%
Cc1c(C(=O)N2CCC(Cc3ccccc3)CC2)cccc1[N+](=O)[O-]	0%	-10%	103%	14%
Cc1ccccc1C(=O)N1CCN(c2ccc(NC(=O)c3ccco3)cc2Cl)CC1	-18%	-9%	1%	3.3µM*
COc1ccc2c(c1)sc(=NC(=O)CS(=O)(=O)c1ccc(F)cc1)n2C	0%	4%	4.1µM*	9.3µM*
SMILES	SARS PLP yeast	AMA1 RON2 block	Pf growth 96h	Pf growth 48h
NC(=O)c1nsc(C(=O)N(Cc2cccnc2)C(C(=O)NC2CCCC2)c2ccc(F)cc2)c1N (stereo not drawn)	0%	1%	12%	?
Cc1nn(C(C)C)c(C)c1CN1CCCC(C(=O)c2cccc(OC(C)C)c2)C1 (stereo not drawn)	-2%	13%	12µM*	?
Cc1nn(-c2ccccc2)c2c1P(=O)(O)/C(=C1\N(C)c3ccccc3C1(C)C)C=N2	-8%	1%	8.3µM*	2.1µM*
Cc1ccc(C)c(NC(=O)COc2cccc3c2CCN(Cc2ccccc2C)C3=O)c1	9%	-2%[11.6 µM]	10µM*	?
Cc1ccc2c(c1)c1c3n2CC(=C2C(=O)OC(C)(C)OC2=O)NC3CCC1 (stereo not drawn)	-1%	9%	0.19µM*	?
O=C(COC(=O)CNS(=O)(=O)c1c(F)cccc1F)NC(=O)NC1CCCCC1	7%	3%	-27%	0%
O=C(Cn1c(=O)oc2cc(S(=O)(=O)N3CCCCCC3)ccc21)NC1CCCCCCC1	1%	-6%	12µM*	·
COc1ccccc1C(=O)NCCC(=O)Nc1ccc(S(=O)(=O)N2C(C)CCCC2C)cc1 (stereo not drawn)	1%	-7%	?	15µM*
Cc1cccn2c(=O)c(/C=C(\C#N)C(=O)NC3CCS(=O)(=O)C3)c(Oc3ccccc3Cl)nc12 (stereo not drawn)	0%	13%	?	4.7µM*
CC(C)C(NC(=O)c1ccccc1F)C(=O)Nc1ccc2c(c1)OCO2 (stereo not drawn)	2%	7%	-23%	-3%
C=CCn1cc(C(=O)N2CCc3ccccc3C2)c(=O)c2cc(S(=O)(=O)N(CC)CC)ccc21	3%	-15%	8%	?
Cc1cc(C)cc(NC(=O)CCNC(=O)c2ccc([N+](=O)[O-])cc2)c1	1%	10%	14%	13%[0.00184 µM]
Cc1nn(Cc2ccccc2)c(Cl)c1/C=C/C(=O)OC(C)C(=O)N1CCCC1 (stereo not drawn)	1%	-6%	3.7µM*	1.7µM*
CC(=O)N1CCc2c(sc(NC(=O)C3CCCN3S(=O)(=O)c3cccs3)c2C#N)C1 (stereo not drawn)	-8%	-7%	-2%	-2%
CC1CN(Cc2csc(-c3ccc(Cl)cc3)n2)CC(C)O1 (stereo not drawn)	-5%	-21%	251%	177%
COC(=O)C1=CN(C(C)C)C=C(C(=O)OC)C1c1cc2c(cc1Br)OCO2	-8%	26%	3.7µM*	?
COCCOc1ccc(C(F)(F)F)cc1NC(=O)c1ccccc1	-5%	1%	0%	1%
COc1ccc(CCNc2cc(C)nc3c(-c4ccccc4OC)cnn23)cc1OC	-2%	52%	?	13µM*
COC(=O)C1=C(C(=O)OC)[C@@H]2N(Cc3ccccc3)c3ccccc3[C@@]23C[C@@H](C(=O)OC)N(C(=O)NC2CCCCC2)C3=N1	·	5%	·	·
CCn1ncc(/C=N\NC(=O)c2ccc3c(c2)c(C)c(C)n3Cc2ccccc2)c1C	-1%	-10%	?	·
CCN1CCN(CCCNC(=O)C2CCN(c3nnc(-n4c(C)ccc4C)s3)CC2)CC1	-4%	-15%	60%	-13%
CN(Cc1ccco1)S(=O)(=O)c1ccc2c(c1)CCN2C(=O)CCC(=O)O	4%	-2%	13µM*	-16%
Cc1ccc(F)c([C@H]2C3C=CCC(c4ccccc4)C3C(=O)N2Cc2ccccc2)c1 (stereo partly drawn)	-8%	-7%	?	12µM*
C(=C1c2ccccc2-c2ccccc21)c1ccncc1	·	-17%	·	·
Cc1ccc(OCCN2C(=O)C(=O)c3cc(C)ccc32)cc1	-1%	-5%	8%	-44%
CCCCCCCCCCCCCCCC[n+]1ccc(C(N)=O)cc1	-20%	17%	11%	?
Cc1cc2c(NC(=O)Nc3ccc(C(F)(F)F)cc3)cccc2nn1	1%	-3%	9.3µM*	10µM*
